Among the data in PubChem BioAssay (NCI) are growth values, retold here.

Structures are written as SMILES. The panel holds about 83,000 compounds, 20% with a hit somewhere; the sample as a whole holds those more often.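 Assay: single dose, 48 h. Readout: percent growth (0 = no net growth; negative = cell death). Active: <10.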 A number with no mark means an inactive call. Calls of active or inactive are those of the source.

Among the test systems are HCT-15 colon; HT29 colon; SNB-75 CNS; SNB-19 CNS; U251 CNS; PC-3 prostate; SK-MEL-5 melanoma; UACC-62 melanoma; LOX IMVI melanoma; SK-MEL-28 melanoma; SK-MEL-2 melanoma; EKVX NSCLC; SN12C renal; TK-10 renal; ACHN renal; CAKI-1 renal; A498 renal; CCRF-CEM leukemia; MOLT-4 leukemia; UO-31 renal.
Assay in all cases: NCI-60 one-dose screen, 48 h (100 = growth as untreated, 0 = no growth, -100 = all killed)
Holding throughout (settings): 10 µM unless noted

`COc1ccc(NC(=O)c2sc3nc(C)c(C(=O)/C=C/c4cccc(OC)c4)cc3c2N)cc1`: the growth was -12.8% (active) with HCT-15 colon; 1.21% (active) in the experiment on HT29 colon; 11.2% with SNB-75 CNS; 8.88% (active) in the experiment with SNB-19 CNS; 1.61% (active) in the experiment on U251 CNS; 55.2% with PC-3 prostate. Besides, the growth with SK-MEL-5 melanoma is 71.3%; in the experiment on UACC-62 melanoma it was 56.6%; with LOX IMVI melanoma it was -73.1% (active); in the experiment on SK-MEL-28 melanoma, 80.7%; with SK-MEL-2 melanoma it was 42.9%; in the experiment on EKVX NSCLC, 93.5%. Further, the growth is 19.7% in the experiment with SN12C renal; 82.2% in the experiment with TK-10 renal; 52.3% with ACHN renal; 32.9% in the experiment on CAKI-1 renal; 14.3% in the experiment on A498 renal; 7.32% (active) in the experiment on CCRF-CEM leukemia. In the experiment with MOLT-4 leukemia, the growth was 33.1%.
On to `CS(=O)(=O)Nc1cc(-c2ccc3ncnc(Nc4c(Cl)ccc5c4OCO5)c3c2)cnc1Cl`, for which the growth in the experiment on HCT-15 colon is -18% (active); in the experiment with HT29 colon, -12.9% (active); in the experiment on SNB-75 CNS it was -19.5% (active); in the experiment with SNB-19 CNS, -4.15% (active); in the experiment with U251 CNS, -30.4% (active); in the experiment with PC-3 prostate it was 2.75% (active). In addition, the growth with SK-MEL-5 melanoma is -93% (active); in the experiment on UACC-62 melanoma, -52% (active); in the experiment with LOX IMVI melanoma, -51.2% (active); with SK-MEL-28 melanoma, -6.42% (active); in the experiment on SK-MEL-2 melanoma it was -65.7% (active); with EKVX NSCLC it was -34.1% (active). Besides, the growth in the experiment on SN12C renal is 9.89% (active); in the experiment with TK-10 renal, -59.4% (active); with ACHN renal, 11.7%; with CAKI-1 renal, -30.4% (active); with A498 renal, -65.3% (active); with CCRF-CEM leukemia, 11.9%. The growth in the experiment on MOLT-4 leukemia was -15.1% (active).
Regarding `Cc1cc(=O)[nH]c2c(C#N)cnn12`, the growth in the experiment on HCT-15 colon was 107%; in the experiment with HT29 colon, 104%; in the experiment on SNB-75 CNS it was 100%; with SNB-19 CNS, 98.1%; with U251 CNS, 102%; in the experiment on PC-3 prostate, 107%. Also, the growth was 99.4% with SK-MEL-5 melanoma; 90.7% with UACC-62 melanoma; 101% with LOX IMVI melanoma; 105% in the experiment with SK-MEL-28 melanoma; 102% in the experiment with SK-MEL-2 melanoma; 97% with EKVX NSCLC. Moreover, the growth in the experiment on SN12C renal is 97.4%; in the experiment on TK-10 renal it was 101%; in the experiment on ACHN renal it was 98.8%; with CAKI-1 renal, 93.6%; with A498 renal it was 93.1%; with CCRF-CEM leukemia it was 101%. Besides, in the experiment with MOLT-4 leukemia, the growth is 105%.
In the case of `Cc1nc(-c2ccccc2)cc2c(O)c(C(=O)NN)[nH]c(=O)c12`, the growth in the experiment on HCT-15 colon was 107%; in the experiment on HT29 colon, 114%; in the experiment on SNB-75 CNS it was 104%; with SNB-19 CNS it was 106%; with U251 CNS, 106%; in the experiment on PC-3 prostate it was 67.3%. Besides, the growth was 100% with SK-MEL-5 melanoma; 98.6% in the experiment on UACC-62 melanoma; 107% in the experiment with LOX IMVI melanoma; 111% in the experiment with SK-MEL-28 melanoma; 93.3% in the experiment with SK-MEL-2 melanoma; 111% in the experiment with EKVX NSCLC. The growth was 90.9% with SN12C renal; 161% with TK-10 renal; 109% with ACHN renal; 114% in the experiment on CAKI-1 renal; 100% in the experiment with A498 renal; 95.1% in the experiment with CCRF-CEM leukemia. For the same molecule, the growth in the experiment with MOLT-4 leukemia is 102%.
For `CCOC(=O)c1cc2c(=O)oc3ccccc3c2oc1=O`, the growth was 96% in the experiment with HCT-15 colon; 96% in the experiment with HT29 colon; 82.1% in the experiment on SNB-75 CNS; 105% in the experiment with SNB-19 CNS; 91.6% in the experiment with U251 CNS; 69.3% with PC-3 prostate. The growth in the experiment on SK-MEL-5 melanoma was 106%; in the experiment with UACC-62 melanoma, 95.8%; in the experiment with LOX IMVI melanoma, 91.5%; in the experiment with SK-MEL-28 melanoma it was 116%; with SK-MEL-2 melanoma, 78.1%; in the experiment on EKVX NSCLC, 111%. Moreover, the growth was 98.3% in the experiment on SN12C renal; 98.6% in the experiment with TK-10 renal; 89.8% in the experiment with ACHN renal; 111% in the experiment on CAKI-1 renal; 106% in the experiment with A498 renal; 88.5% with CCRF-CEM leukemia. For the same molecule, in the experiment with MOLT-4 leukemia, the growth is 87.1%.
For the molecule `COc1cc(-c2nc(SCCC(C)C)nc(Nc3ccccc3Cl)c2C#N)cc(OC)c1OC`, the growth is 93% with HCT-15 colon; 89.1% in the experiment with HT29 colon; 89.3% with SNB-75 CNS; 98.9% in the experiment on SNB-19 CNS; 106% in the experiment with U251 CNS; 81.4% in the experiment with PC-3 prostate. Further, the growth in the experiment on SK-MEL-5 melanoma is 89.2%; in the experiment on UACC-62 melanoma, 81%; in the experiment on LOX IMVI melanoma, 101%; in the experiment with SK-MEL-28 melanoma it was 98.8%; in the experiment on SK-MEL-2 melanoma, 101%; in the experiment with EKVX NSCLC it was 93.3%. The growth in the experiment with SN12C renal is 90%; in the experiment on TK-10 renal, 125%; in the experiment on ACHN renal, 97.1%; in the experiment with CAKI-1 renal, 78.9%; in the experiment with A498 renal, 85.3%; in the experiment on CCRF-CEM leukemia, 92.1%. In addition, the growth in the experiment with MOLT-4 leukemia was 87.4%.
For `Fc1ccc(Nc2nc3nonc3nc2Nc2ccc(I)cc2)cc1`, the growth in the experiment with HCT-15 colon is 6.8% (active); with HT29 colon, 3% (active); in the experiment on SNB-75 CNS it was -5.57% (active); in the experiment on SNB-19 CNS, 18.6%; in the experiment with U251 CNS, -45% (active); in the experiment with PC-3 prostate, 4.86% (active). For the same molecule, the growth in the experiment with SK-MEL-5 melanoma was -72.7% (active); with UACC-62 melanoma, -21.4% (active); in the experiment on LOX IMVI melanoma it was -26.9% (active); in the experiment with SK-MEL-28 melanoma it was 17.1%; in the experiment on SK-MEL-2 melanoma, -39.7% (active); with EKVX NSCLC, 3.92% (active). Further, the growth in the experiment on SN12C renal was -5.7% (active); in the experiment on TK-10 renal it was -2.84% (active); with ACHN renal, 4.53% (active); in the experiment with CAKI-1 renal it was 11.3%; in the experiment on A498 renal, -36.1% (active); in the experiment with CCRF-CEM leukemia, 1.66% (active). For the same molecule, the growth in the experiment with MOLT-4 leukemia is -35.7% (active).
With `N#Cc1c(N)nnn1Cc1cc(=O)oc2c1ccc1ccccc12`, the growth with HCT-15 colon is 102%; with HT29 colon, 101%; with SNB-75 CNS it was 88.7%; in the experiment on SNB-19 CNS, 91.7%; with U251 CNS, 97.5%; in the experiment with PC-3 prostate, 93.4%. For the same molecule, the growth was 97.6% in the experiment on SK-MEL-5 melanoma; 92.5% with UACC-62 melanoma; 59.3% in the experiment on LOX IMVI melanoma; 113% in the experiment with SK-MEL-28 melanoma; 94.6% in the experiment with SK-MEL-2 melanoma; 76.1% in the experiment on EKVX NSCLC. The growth with SN12C renal is 94.2%; in the experiment with UO-31 renal it was 72.8%; in the experiment with TK-10 renal it was 115%; in the experiment with ACHN renal, 97.6%; with CAKI-1 renal, 98%; in the experiment on CCRF-CEM leukemia, 90.9%. Moreover, in the experiment on MOLT-4 leukemia, the growth is 89%.
On to `O=C(c1ccc(-c2nc(CSc3nc4ccccc4s3)no2)cc1)N1CCSCC1`, for which the growth in the experiment on HCT-15 colon was 68.5%; in the experiment with HT29 colon, 40.8%; in the experiment with SNB-75 CNS, 91.9%; in the experiment on SNB-19 CNS, 87.7%; in the experiment with U251 CNS, 61.6%; in the experiment on PC-3 prostate it was 63.5%. Besides, the growth with SK-MEL-5 melanoma was 24.6%; in the experiment on UACC-62 melanoma, 59.9%; in the experiment on LOX IMVI melanoma it was 55.2%; in the experiment on SK-MEL-28 melanoma, 96.6%; with SK-MEL-2 melanoma, 45.7%; in the experiment on EKVX NSCLC, 47.1%. Further, the growth with SN12C renal is 82.3%; with UO-31 renal, 55.6%; in the experiment with TK-10 renal, 55.1%; in the experiment on ACHN renal it was 60.4%; in the experiment with CAKI-1 renal, 63.5%; in the experiment with CCRF-CEM leukemia it was 71.2%. The growth in the experiment on MOLT-4 leukemia is -1.49% (active).
